# Methyltransferases: Primary Screen for Target Class Profiling of Small Molecule Inhibitors of Methyltransferases. calls only at 40 µM. purified enzyme, MTase-Glo SAH luminescence; stronger effect = lower value. AID 1745853, 2022. 25,000 compounds, 3.9% hits; call rule not given here
#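 Each enzyme was assayed with SAM and its substrate. SAH formation detected by MTase-Glo luminescence; single-point 40 uM screen[…].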
# An asterisk follows results filed as active; i = inactive; + = active, no number; ! = not confirmed by another sample. The entries come from a sample that favours hits as a whole. On the % scale 0 is the no-effect control and ±100 the full control effect.
SMILES,Methyltransferases
C/C(=C\CCC(C)(C)O)CCO[C@@H]1O[C@H](CO[C@@H]2O[C@@H](C)[C@H](O)[C@@H](O)[C@H]2O)[C@@H](O)[C@H](O)[C@H]1O,i
CC(=O)N1CC[C@H](c2nc3ccc(C#N)cc3[nH]2)C1,i
CCN(CC)Cc1ccc2cc(COC(=O)Nc3ccc(C(=O)NO)cc3)ccc2c1,+!
CC(=O)N1CC2(CCN(C3CCCCC3)CC2)Cc2ccccc21,i
C[S+](=O)([O-])N1CCn2ncc(C(=O)NCc3ccc(Cl)nc3)c2C1,i
C=CCn1c(=O)c2c(nc(-c3ccc(S(=O)(=O)O)cc3)n2C)n(C)c1=O,i
Cn1c(=O)c2ccc(C(=O)NC3CCCCC3)cc2n2c(=O)n(Cc3cccc(F)c3)nc12,i
Cc1cc(Nc2nc(NC(C)c3ncc(F)cn3)ncc2Cl)n[nH]1 (stereo not drawn),i
CCOC(=O)c1cnc2ccc(Br)cc2c1Nc1cccc(C(C)=O)c1,i
CN(C)c1ccc(Nc2c3ccc(NC(=O)CCN4CCCC4)cc3nc3cc(NC(=O)CCN4CCCC4)ccc23)cc1,+
COc1ccc(CN2C(=O)c3cc4occc4n3CC2(C)C(=O)NC2CCCCC2C)cc1 (stereo not drawn),i
C=CCN(C(=O)Cn1c(=O)oc2cc(S(=O)(=O)N3CCCC3)ccc21)c1ccccc1,i
CCOC(=O)c1cccc(NS(=O)(=O)c2ccc3[nH]c4c(c3c2)CCCC4)c1,i
Cn1cc(-c2ccc3ncc(Cc4ccc5ncccc5c4)n3n2)cn1,i
Cc1cc(NC2CCCCC2)nc(-n2nc(C)cc2C)n1,i
Cc1sc2c(c1C)C(c1ccc(Cl)cc1)=N[C@H](CC(=O)NCCCCNC(=O)COc1cccc3c1C(=O)N([C@H]1CCC(=O)NC1=O)C3=O)c1nnc(C)n1-2,+
C/C=C(\C)C(=O)OCC1OC(OCC2OC(OC3(CO)OC(CO)C(O)C3O)C(O)C(O)C2O)C(O)C(O)C1O (stereo not drawn),i
COc1cccc(CN2C(=O)c3ccc(-c4ccco4)n3CC2(C)C(=O)NC2CCC(C)CC2)c1 (stereo not drawn),i
CCCN(CC1CCOC1)S(=O)(=O)c1cc(F)ccc1C (stereo not drawn),i
CC(C)CC(NC(=O)c1ccc(=O)[nH]c1)c1nnc2n1CCNCC2 (stereo not drawn),i
Cc1ccc(Cn2c(=O)c3ccccc3n3c(CCC(=O)N4CCN(c5ccc(F)cc5)CC4)nnc23)cc1,i
Cc1[nH]c2ccccc2c1CCNC(=O)c1ccccc1F,i
O=S(=O)(Nc1ccccc1Cl)c1ccc2[nH]c3c(c2c1)CCCC3,i
CC(C)CCNC(=O)C1(C)Cn2c(cc3occc32)C(=O)N1Cc1ccc(Cl)cc1 (stereo not drawn),i
CC(=O)N1CCCCN(C(=O)c2cc(-c3ccccc3C(F)(F)F)nc3c2cnn3C)C1,i
SMILES,Methyltransferases
c1cc2c(cc1N1CCC(N3CCC4(CCNCC4)C3)CC1)OCO2,i
Cc1cc2c(cc1CC(=O)c1sccc1S(=O)(=O)Nc1onc(C)c1Cl)OCO2,+!
Cc1nc(Nc2ncc(C(=O)Nc3c(C)cccc3Cl)s2)cc(N2CCN(CCO)CC2)n1,+
Cc1ccc(CNC(=O)Nc2cnc3c(c2)CCC3)cc1,i
CC(=O)NC(Cc1ccccc1)C(=O)O (stereo not drawn),i
CC1(C(=O)NC2CCCCC2)Cn2c(cc3occc32)C(=O)N1Cc1ccccc1Cl (stereo not drawn),i
CC1(C(=O)NC2CCCCC2)Cn2c(cc3sccc32)C(=O)N1Cc1cccc(Cl)c1 (stereo not drawn),i
COC(=O)N1CCN(Cc2cc(=O)c3cc(F)ccc3[nH]2)CC1,i
O=C(c1cc(-c2ccc(Cl)cc2Cl)c2cccn2n1)N1CCCC1,i
CCOc1ccc(-n2c([C@@H](C)N(Cc3cccnc3)C(=O)Cc3ccc(OC(F)(F)F)cc3)nc3ncccc3c2=O)cc1,i
CC(C)c1noc(-c2cn(C3CCN(C(=O)c4ccc5ccccc5n4)C3)nn2)n1 (stereo not drawn),i
Cc1cc(Nc2ccc(NC(=O)c3ccc(Nc4ccnc5ccccc45)cc3)cc2)nc(N)n1,+
CC(C)(CO)c1cc2cc(NC(=O)C3(c4ccc5c(c4)OC(F)(F)O5)CC3)c(F)cc2n1CC(O)CO (stereo not drawn),i
COc1c(Nc2ncc(Cl)c(N[C@H]3[C@@H](C(N)=O)[C@@H]4C=C[C@H]3C4)n2)ccc2c1CC[C@@H](N1CCOCC1)CC2,i
CC1CCCN1C(=O)c1cc(-c2ccc(C(F)(F)F)cc2)nc2c1cnn2C (stereo not drawn),i
C[C@@H]1O[C@@H](O[C@H]2[C@H](OC(=O)C34CCC(C)(C)CC3C3=CCC5C6(C)CC(O)C(O[C@@H]7O[C@H](CO)[C@@H](O)[C@H](O)[C@H]7O)C(C)(C(=O)O)C6CCC5(C)C3(CO)CC4)O[C@H](C)[C@H](O)[C@@H]2O)[C@H](O)[C@H](O)[C@H]1O[C@@H]1OC[C@@H](O)[C@H](O)[C@H]1O (stereo partly drawn),+
C[C@@H](Oc1cc(-n2cnc3ccc(OC4CCN(C)CC4)cc32)sc1C(N)=O)c1ccccc1Cl,+
CCCS(=O)(=O)N1CCCCC1c1nc(-c2cnccn2)n[nH]1 (stereo not drawn),i
